# Test results as given in PubChem BioAssay.
# For part of these data: Entries with a potency or affinity are not part of this list. Calls of active or inactive are those of the source.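 How the source made its calls, unless noted: active means fluorescence ratio normalized to control raised more than 50% in primary screen plus both repeat runs; inactive means the rest.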
# How the values were obtained:
# [1] = system: TRPC4 beta (transient receptor potential cation channel C4), mouse; test: TRPC4 cation channel opening, retest – cell-based, Fluo4 calcium, HEK293 TRPC4beta/mu-opioid, duplicates, 10 µM, confirmation (AID 2426); conditions: Fluo4 calcium fluorescence, at 10 µM; stronger effect = higher value;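 on activation: percent rise of integrated ratio over buffer wells lacking compound which define 0%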
# [2] = system: transient receptor potential cation channel C4 beta (TRPC4), mouse; test: TRPC4 cation channel opening, second retest – cell-based, second round, Fluo4, HEK293 TRPC4beta/mu-opioid, 1 µM, confirmation (AID 2461;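 active means primary screen active and over 50% activation in each of two duplicate runs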); conditions: Fluo4 calcium fluorescence, at 1 µM; stronger effect = higher value
# [3] = system: TRPC4 (transient receptor potential cation channel C4 beta), mouse; test: potentiation of DAMGO EC20 TRPC4 response – cell-based, second round, Fluo-4, HEK293 TRPC4beta/mu-opioid, 1 µM, confirmation (AID 2554;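 active means primary screen hit whose fluorescence ratio, in both repeats, exceeds the weak agonist control mean by 3 SD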); conditions: DAMGO EC20, Fluo-4 calcium flux, at 1 µM; stronger effect = higher value
# [4] = system: TRPC4 beta (transient receptor potential cation channel C4), mouse; test: potentiation of DAMGO EC20 TRPC4 response – cell-based, Fluo-4, HEK293 TRPC4beta/mu-opioid, confirmation (AID 2555;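 active means primary screen hit whose calcium fluorescence ratio, in both repeats, exceeds the weak agonist control mean by 3 SD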); conditions: DAMGO EC20, Fluo-4 calcium flux, at 10 µM; stronger effect = higher value
# [5] = target: Short transient receptor potential channel 4 (Mus musculus) (UniProt Q9QUQ5); test: blockers of DAMGO-evoked TRPC4 calcium flux – cell-based, Fluo4, HEK293 TRPC4beta/mu-opioid, confirmation (AID 2636;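 active means calcium signal cut by more than 3 SD below the full-agonist control yet still positive, in both repeats and the earlier primary screen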); conditions: at 10 µM; stronger effect = higher value
# [6] = target: Short transient receptor potential channel 4 (Mus musculus) (UniProt Q9QUQ5); test: blockers of DAMGO-evoked TRPC4 calcium flux – cell-based, second round, Fluo4, HEK293 TRPC4beta/mu-opioid, 1 µM, confirmation (AID 2637;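 active means calcium signal ratio cut to more than 3 SD under the fully stimulated control mean yet still positive, in both repeats and the primary screen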); conditions: at 1 µM; stronger effect = higher value
# [7] = target: Short transient receptor potential channel 4 (Mus musculus) (UniProt Q9QUQ5); test: calcium entry via TRPC4 opening agents – cell-based, HEK293 TRPC4/mu-opioid, Fluo-4 calcium, dose response (AID 434937;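 active means primary screen activator hit with a dose response curve and TRPC4 channel activation at any tested dose; inactive means no activation, no dose response, or not a primary hit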)
# [8] = target: Short transient receptor potential channel 4 (Mus musculus) (UniProt Q9QUQ5); test: potentiation of DAMGO-evoked TRPC4 calcium signal – cell-based, HEK293 TRPC4/mu-opioid, Fluo-4 calcium, EC20 DAMGO, dose response (AID 434941;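 active means earlier screen potentiator hit that boosts the TRPC4 ion channel at some dose, with a dose response; inactive means no potentiation, no dose response, or not a prior hit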;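 further: calcium entry triggered by an EC20 dose of DAMGO at the co-expressed mu-opioid receptor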)
# [9] = target: Short transient receptor potential channel 4 (Mus musculus) (UniProt Q9QUQ5); test: block of DAMGO-driven TRPC4 calcium entry – cell-based, HEK293 TRPC4/mu-opioid, Fluo-4 calcium, dose response (AID 434942;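 active means primary screen inhibitor hit that blocks the TRPC4 channel at some tested dose, yielding a dose curve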)
# [10] = target: Short transient receptor potential channel 6 (Mus musculus) (UniProt Q61143); test: TRPC6 blockade by TRPC4 inhibitor hits – cell-based, HEK293, membrane potential dye, duplicate, selectivity assay for TRPC4 inhibitor project, confirmation (AID 434948;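 active means active in primary screen and both duplicates, each dropping signal beyond three positive-control SD with fluorescence still positive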); conditions: HEK293 TRPC6, membrane potential dye fluorescence, at 10 µM, stimulated with maximal-effect acetylcholine; stronger effect = higher value
# [11] = target: Short transient receptor potential channel 6 (Mus musculus) (UniProt Q61143); test: TRPC6 opening by TRPC4 activator hits – cell-based, HEK293, membrane potential dye, duplicate, selectivity assay for TRPC4 activator project, confirmation (AID 434950;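 active means membrane potential signal rise above negative control mean plus 3 SD in both duplicates, also active in the earlier TRPC4 screen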); conditions: HEK293 TRPC6, membrane potential fluorescence, at 10 µM; activation: stronger effect = higher value; outcome: activation
# [12] = target: Short transient receptor potential channel 6 (Mus musculus) (UniProt Q61143); test: positive modulators of mouse TRPC6 channel – HEK293 cells, membrane potential dye, duplicate, selectivity assay for TRPC4 potentiator project, confirmation (AID 434952;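 active means compound raising the membrane signal above positive-control mean plus 3 SD in both repeats, and a primary screen hit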); conditions: HEK293 TRPC6, membrane potential dye fluorescence, at 10 µM, maximal acetylcholine added after compound; stronger effect = higher value
# [13] = target: Short transient receptor potential channel 4 (Mus musculus) (UniProt Q9QUQ5); test: calcium flux activators in TRPC4/5HT1a cells, counter-screen for TRPC4 activator project, cell-based, second counter screen, HEK293 TRPC4/5HT1a, Fluo-4 (AID 434977;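 active means calcium signal rise above buffer-control mean plus 5 SD in both duplicates, and also a hit in the primary screen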); conditions: Fluo-4 calcium flux, at 10 µM; stronger effect = higher value
# [14] = serotonin-gated TRPC4 signal block – cell-based, second counter screen, HEK293 TRPC4/5HT1a, Fluo-4, counter-screen for TRPC4 inhibitor project, confirmation (AID 434978;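 active means primary screen active whose calcium signal fell more than 3 SD beyond the full-serotonin control mean in both duplicate plates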;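 further: serotonin given first at submaximal then at maximal dose after compound preincubation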); conditions: Fluo-4 calcium flux, at 10 µM, serotonin added to trigger calcium flux; stronger effect = higher value
# [15] = system: TRPC4 (mouse), co-expressed with 5HT1a in HEK293; test: enhancement of serotonin-evoked TRPC4 response – cell-based, second counter screen, HEK293 TRPC4/5HT1a, Fluo-4, counter-screen for TRPC4 potentiator project, confirmation (AID 434979;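 active means signal rise over 3 SD above mean of control wells given weak agonist, in both repeats and first screen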); conditions: Fluo-4 calcium flux, at 10 µM, serotonin added at its EC20 dose; stronger effect = higher value
# [16] = nonspecific calcium rise without TRPC4 – cell-based, HEK293 mu-opioid receptor line, counter-screen for TRPC4 activator project, confirmation (AID 449723;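 active means hit in primary screen, with calcium signal over 5 SD above buffer well mean in both duplicates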;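 further: counter screen cells carry the mu-opioid receptor alone and lack TRPC4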); conditions: HEK293 mu-opioid cells, Fluo-4 calcium fluorescence, at 10 µM; stronger effect = higher value
# [17] = nonspecific potentiation of DAMGO calcium response – cell-based, HEK293 mu-opioid receptor line, counter-screen for TRPC4 allosteric potentiator project, confirmation (AID 449724;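 active means calcium signal rise more than 3 SD above the low-dose agonist control mean, in both duplicate plates and the primary screen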); conditions: HEK293 mu-opioid receptor cells, Fluo-4 calcium flux, at 10 µM, compound added before EC20 DAMGO stimulus; stronger effect = higher value
# Short transient receptor potential channel 4 (Mus musculus), sequence (Q9QUQ5 whole entry, looked up): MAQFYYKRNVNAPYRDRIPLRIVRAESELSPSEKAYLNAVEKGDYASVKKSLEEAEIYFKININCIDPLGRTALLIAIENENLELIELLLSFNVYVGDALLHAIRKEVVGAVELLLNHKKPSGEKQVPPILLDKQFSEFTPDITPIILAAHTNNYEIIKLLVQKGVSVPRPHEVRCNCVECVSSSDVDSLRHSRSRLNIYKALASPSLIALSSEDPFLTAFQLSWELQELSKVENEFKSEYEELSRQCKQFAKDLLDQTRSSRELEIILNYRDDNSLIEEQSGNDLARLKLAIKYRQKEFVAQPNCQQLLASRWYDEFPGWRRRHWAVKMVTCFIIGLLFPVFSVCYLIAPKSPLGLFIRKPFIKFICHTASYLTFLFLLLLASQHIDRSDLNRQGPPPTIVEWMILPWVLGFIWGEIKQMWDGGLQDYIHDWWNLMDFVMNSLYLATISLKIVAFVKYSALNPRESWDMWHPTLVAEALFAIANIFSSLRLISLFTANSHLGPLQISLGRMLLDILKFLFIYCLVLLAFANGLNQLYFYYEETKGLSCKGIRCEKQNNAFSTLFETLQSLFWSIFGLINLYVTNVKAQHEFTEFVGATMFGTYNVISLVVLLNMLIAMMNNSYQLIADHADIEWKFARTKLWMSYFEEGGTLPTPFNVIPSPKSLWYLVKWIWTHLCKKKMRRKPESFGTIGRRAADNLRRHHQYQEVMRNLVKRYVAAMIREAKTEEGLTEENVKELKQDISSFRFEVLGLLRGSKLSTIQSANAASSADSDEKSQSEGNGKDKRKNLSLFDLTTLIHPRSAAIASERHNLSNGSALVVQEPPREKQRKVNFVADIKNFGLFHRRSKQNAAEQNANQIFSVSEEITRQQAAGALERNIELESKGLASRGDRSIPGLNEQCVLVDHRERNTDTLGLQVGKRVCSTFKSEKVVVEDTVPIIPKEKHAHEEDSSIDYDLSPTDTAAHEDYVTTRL
# Short transient receptor potential channel 6 (Mus musculus), sequence (Q61143 whole entry, looked up): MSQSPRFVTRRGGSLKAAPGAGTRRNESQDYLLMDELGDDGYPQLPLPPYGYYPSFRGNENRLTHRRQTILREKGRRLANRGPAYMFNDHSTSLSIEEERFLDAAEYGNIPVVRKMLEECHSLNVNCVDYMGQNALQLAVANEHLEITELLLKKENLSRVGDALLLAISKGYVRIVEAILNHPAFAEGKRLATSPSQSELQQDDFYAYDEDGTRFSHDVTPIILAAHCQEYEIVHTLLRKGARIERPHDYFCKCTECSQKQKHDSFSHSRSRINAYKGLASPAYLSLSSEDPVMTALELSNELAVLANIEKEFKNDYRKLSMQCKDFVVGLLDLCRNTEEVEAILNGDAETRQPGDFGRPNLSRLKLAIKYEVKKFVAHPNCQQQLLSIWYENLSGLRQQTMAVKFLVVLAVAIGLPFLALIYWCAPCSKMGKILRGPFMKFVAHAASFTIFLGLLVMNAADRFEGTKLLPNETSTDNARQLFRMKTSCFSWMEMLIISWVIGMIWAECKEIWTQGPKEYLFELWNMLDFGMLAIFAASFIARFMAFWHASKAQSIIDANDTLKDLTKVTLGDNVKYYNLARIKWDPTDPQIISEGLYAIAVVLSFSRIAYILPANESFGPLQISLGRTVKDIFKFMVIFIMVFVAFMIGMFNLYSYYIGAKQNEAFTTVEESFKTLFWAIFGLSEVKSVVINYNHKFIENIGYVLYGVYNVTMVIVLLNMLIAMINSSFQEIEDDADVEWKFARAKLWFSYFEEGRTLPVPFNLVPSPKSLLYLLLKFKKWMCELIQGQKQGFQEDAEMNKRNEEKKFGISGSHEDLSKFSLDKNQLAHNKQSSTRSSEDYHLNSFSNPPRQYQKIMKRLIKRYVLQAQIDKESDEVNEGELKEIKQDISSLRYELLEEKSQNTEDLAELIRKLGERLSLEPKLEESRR
compound,measurement,setting,value
CCN(CCCNC(=O)CCCOc1cc(=O)n(C)c2ccccc12)Cc1ccccc1,outcome,[1],inactive
same,outcome,[2],inactive
same,outcome,[3],inactive
same,outcome,[4],inactive
same,outcome,[5],inactive
same,outcome,[6],inactive
same,outcome,[7],inactive
same,outcome,[8],inactive
same,outcome,[9],inactive
same,outcome,[10],inactive
same,outcome,[11],inactive
same,outcome,[12],inactive
same,outcome,[13],inactive
same,outcome,[14],inactive
same,potentiation,[15],16.1% (active)
same,outcome,[16],inactive
same,outcome,[17],inactive
CCn1cc(CN2CCC(n3nccc3NC(=O)CCOc3ccccc3)CC2)c(C)n1,outcome,[1],inactive
same,outcome,[2],inactive
same,outcome,[3],inactive
same,outcome,[4],inactive
same,outcome,[5],inactive
same,outcome,[6],inactive
same,outcome,[7],inactive
same,outcome,[8],inactive
same,outcome,[9],inactive
same,outcome,[10],inactive
same,outcome,[11],inactive
same,outcome,[12],inactive
same,outcome,[13],inactive
same,outcome,[14],inactive
same,outcome,[15],inactive
same,outcome,[16],inactive
same,outcome,[17],inactive
COc1ccc(-c2cc(C(F)(F)F)nc(N3CCN(C)CC3)n2)cc1,outcome,[1],inactive
same,outcome,[2],inactive
same,outcome,[3],inactive
same,outcome,[4],inactive
same,outcome,[5],inactive
same,outcome,[6],inactive
same,outcome,[7],inactive
same,outcome,[8],inactive
same,outcome,[9],inactive
same,outcome,[10],inactive
same,outcome,[11],inactive
same,outcome,[12],inactive
same,outcome,[13],inactive
same,outcome,[14],inactive
same,potentiation,[15],14.5% (active)
same,outcome,[16],inactive
same,outcome,[17],inactive
Cc1cccc(Cn2c(=O)c3c(nc4n3CCCN4Cc3ccccc3)n(C)c2=O)c1,outcome,[1],inactive
same,outcome,[2],inactive
same,potentiation,[3],14% (active)
same,potentiation,[4],120% (active)
same,outcome,[5],inactive
same,outcome,[6],inactive
same,outcome,[7],inactive
same,outcome,[8],inactive
same,outcome,[9],inactive
same,outcome,[10],inactive
same,outcome,[11],inactive
same,outcome,[12],inactive
same,outcome,[13],inactive
same,outcome,[14],inactive
same,potentiation,[15],75.2% (active)
same,outcome,[16],inactive
same,outcome,[17],inactive
CCN1CCN(CCC(=O)Nc2ccccc2OC)CC1,outcome,[1],inactive
same,outcome,[2],inactive
same,outcome,[3],inactive
same,potentiation,[4],11% (active)
same,outcome,[5],inactive
same,outcome,[6],inactive
same,outcome,[7],inactive
same,outcome,[8],inactive
same,outcome,[9],inactive
same,outcome,[10],inactive
same,outcome,[11],inactive
same,outcome,[12],inactive
same,outcome,[13],inactive
same,outcome,[14],inactive
same,potentiation,[15],17.3% (active)
same,outcome,[16],inactive
same,outcome,[17],inactive
CC(=O)Nc1ccc(CN2CCCC(CO)(Cc3ccccc3C)C2)cc1 (stereo not given),outcome,[1],inactive
same,outcome,[2],inactive
same,outcome,[3],inactive
same,outcome,[4],inactive
same,outcome,[5],inactive
same,outcome,[6],inactive
same,outcome,[7],inactive
same,outcome,[8],inactive
same,outcome,[9],inactive
same,outcome,[10],inactive
same,outcome,[11],inactive
same,outcome,[12],inactive
same,outcome,[13],inactive
same,outcome,[14],inactive
same,outcome,[15],inactive
same,outcome,[16],inactive
same,outcome,[17],inactive
CSc1ccccc1OC1CCN(Cc2ccccc2)CC1,outcome,[1],inactive
same,outcome,[2],inactive
same,outcome,[3],inactive
same,outcome,[4],inactive
same,outcome,[5],inactive
same,outcome,[6],inactive
same,outcome,[7],inactive
same,outcome,[8],inactive
same,outcome,[9],inactive
same,outcome,[10],inactive
same,outcome,[11],inactive
same,outcome,[12],inactive
same,outcome,[13],inactive
same,outcome,[14],inactive
same,outcome,[15],inactive
same,outcome,[16],inactive
same,outcome,[17],inactive
CN(C)CCCNc1c2c(nc3cc(-c4cccc(F)c4)nn13)CCC2,activation,[1],81% (active)
same,outcome,[2],inactive
same,outcome,[3],inactive
same,outcome,[4],inactive
same,outcome,[5],inactive
same,outcome,[6],inactive
same,outcome,[7],inactive
same,outcome,[8],inactive
same,outcome,[9],inactive
same,outcome,[10],inactive
same,outcome,[11],inactive
same,outcome,[12],inactive
same,outcome,[13],inactive
same,outcome,[14],inactive
same,outcome,[15],inactive
same,outcome,[16],inactive
same,outcome,[17],inactive
Cc1noc(C)c1COC(=O)[C@@H](NC(=O)c1ccccc1Cl)C(C)C,outcome,[1],inactive
same,outcome,[2],inactive
same,outcome,[3],inactive
same,outcome,[4],inactive
same,outcome,[5],inactive
same,outcome,[6],inactive
same,outcome,[7],inactive
same,outcome,[8],inactive
same,outcome,[9],inactive
same,outcome,[10],inactive
same,outcome,[11],inactive
same,outcome,[12],inactive
same,outcome,[13],inactive
same,outcome,[14],inactive
same,outcome,[15],inactive
same,outcome,[16],inactive
same,outcome,[17],inactive
O=C1CC2(CCN(S(=O)(=O)c3ccccc3)CC2)Oc2ccccc21,outcome,[1],inactive
same,outcome,[2],inactive
same,outcome,[3],inactive
same,potentiation,[4],52% (active)
same,outcome,[5],inactive
same,outcome,[6],inactive
same,outcome,[7],inactive
same,outcome,[8],inactive
same,outcome,[9],inactive
same,outcome,[10],inactive
same,outcome,[11],inactive
same,outcome,[12],inactive
same,outcome,[13],inactive
same,outcome,[14],inactive
same,potentiation,[15],28.7% (active)
same,outcome,[16],inactive
same,outcome,[17],inactive
Cc1ccc(CNC(=O)CSc2nc(=O)n3ccccc3n2)cc1,outcome,[1],inactive
same,outcome,[2],inactive
same,outcome,[3],inactive
same,outcome,[4],inactive
same,outcome,[5],inactive
same,outcome,[6],inactive
same,outcome,[7],inactive
same,outcome,[8],inactive
same,outcome,[9],inactive
same,outcome,[10],inactive
same,outcome,[11],inactive
same,outcome,[12],inactive
same,outcome,[13],inactive
same,outcome,[14],inactive
same,outcome,[15],inactive
same,outcome,[16],inactive
same,outcome,[17],inactive
C/C(=C\c1cccc(Cl)c1Cl)C(=O)c1c(C)cc(C)[nH]c1=O,outcome,[1],inactive
same,outcome,[2],inactive
same,outcome,[3],inactive
same,outcome,[4],inactive
same,outcome,[5],inactive
same,outcome,[6],inactive
same,outcome,[7],inactive
same,outcome,[8],inactive
same,outcome,[9],inactive
same,outcome,[10],inactive
same,outcome,[11],inactive
same,outcome,[12],inactive
same,outcome,[13],inactive
same,outcome,[14],inactive
same,potentiation,[15],16.5% (active)
same,outcome,[16],inactive
same,outcome,[17],inactive
Cn1c(=O)c2c(nc(CN3CCc4ccccc4C3)n2Cc2cccc(Cl)c2)n(C)c1=O,outcome,[1],inactive
same,outcome,[2],inactive
same,potentiation,[3],6% (active)
same,potentiation,[4],45% (active)
same,outcome,[5],inactive
same,outcome,[6],inactive
same,outcome,[7],inactive
same,outcome,[8],inactive
same,outcome,[9],inactive
same,outcome,[10],inactive
same,outcome,[11],inactive
same,outcome,[12],inactive
same,outcome,[13],inactive
same,outcome,[14],inactive
same,potentiation,[15],78.3% (active)
same,outcome,[16],inactive
same,outcome,[17],inactive
Cc1ccc(Nc2c(N)c(=O)oc3ccccc23)cc1,outcome,[1],inactive
same,outcome,[2],inactive
same,outcome,[3],inactive
same,outcome,[4],inactive
same,outcome,[5],inactive
same,outcome,[6],inactive
same,outcome,[7],inactive
same,outcome,[8],inactive
same,outcome,[9],inactive
same,outcome,[10],inactive
same,outcome,[11],inactive
same,outcome,[12],inactive
same,outcome,[13],inactive
same,outcome,[14],inactive
same,potentiation,[15],33% (active)
same,outcome,[16],inactive
same,outcome,[17],inactive
Oc1ccc(-c2[nH]ncc2-c2ccc(Br)cc2)c(O)c1,outcome,[1],inactive
same,outcome,[2],inactive
same,outcome,[3],inactive
same,outcome,[4],inactive
same,outcome,[5],inactive
same,outcome,[6],inactive
same,outcome,[7],inactive
same,outcome,[8],inactive
same,outcome,[9],inactive
same,outcome,[10],inactive
same,outcome,[11],inactive
same,outcome,[12],inactive
same,outcome,[13],inactive
same,outcome,[14],inactive
same,outcome,[15],inactive
same,outcome,[16],inactive
same,outcome,[17],inactive
